The results in this text go back to PubChem BioAssay (NCATS).

Records with an inconclusive call do not appear. A call without a number means that no potency is given here. The source made the active and inactive calls. Unless noted, the call rests on the fitted dose curve; in most records, active means well fitted curve in the direction sought with a large enough effect; inconclusive means small, poorly fitted or top-dose-only effect, or another doubt; inactive means no such curve, though single readings can be large; an effect the other way counts as inactive or inconclusive.

Assay [1] addresses Cytochrome P450 1A2 (Homo sapiens) (UniProt P05177). Kind of assay: p450-cyp1a2 (AID 410; calls by dose curve; further: potency means the concentration at half of the fitted maximal effect). Put shortly:
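Luminescent demethylation readout: Luciferin-ME (100uM, equal to Km) turned over by 20nM CYP1A2 for 60 min at room temperature after NADPH regeneration addition, following 10 min compound preincubation. Normalization used 57 uM furafylline as full inhibition.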

Assay [2] in a line: Stat Signaling Pathway (AID 446; active means well fitted curve in either direction with a large enough effect, not every such curve was filed as active;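 further: ME-180 cervical cancer cells given 40 pM IL-6 alongside compound; SIE-controlled beta-lactamase reporter measured as 460/530 nm FRET emission ratio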). Put shortly:
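Normalization used AC90 stimulation (300 pM IL-6) and AC90 inhibition (125 nM pan-JAK inhibitor at 40 pM IL-6). The underlying signal is SIE-driven beta-lactamase in ME-180 cells after 5 h IL-6 exposure with compound.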

Assay [3] has as its target 3',5'-cyclic-AMP phosphodiesterase 4B (Homo sapiens) (UniProt Q07343). Put plainly: qHTS Assay for Inhibitors of PDE-IV (AID 607; active means well fitted activation curve with a large enough effect in the main read-out, with a control signal flat, not every such curve was filed as active). Put shortly: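 HEK293 ACTOne cells with CNG channel (1000/well), endogenous PDE4; membrane potential dye, compounds up to 22.9 uM final. Fluorescence Ex 535/Em 590; RO 20-1724 (100 uM final) as reference.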
In general terms: Quantitative high-throughput screening tests each substance at several concentrations.

Assay [4] addresses Cytochrome P450 3A4 (Homo sapiens) (UniProt P08684). Kind of assay: qHTS Assay for Inhibitors and Substrates of Cytochrome P450 3A4 (AID 884). Further: nearly all actives have a fitted effect of over 50% in size. Further: potency means the concentration at half of the fitted maximal effect. The method in brief: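 Luminescent readout of luciferin produced by CYP3A4 (20 nM) dealkylation of Luciferin-PPXE, 25 uM (its KM). NADPH-driven reaction ran 60 min at RT after 10 min compound preincubation; data scaled to 57 uM ketoconazole as 100% inhibition.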

Assay [5] concerns the target Cytochrome P450 2C19 (Homo sapiens) (UniProt P33261). Kind of assay: qHTS Assay for Inhibitors and Substrates of Cytochrome P450 2C19 (AID 899). Further: nearly all actives have a fitted effect of over 60% in size. Further: potency means the concentration at half of the fitted maximal effect. Put shortly:
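Luminescent read-out of luciferin formed from Luciferin-H EGE (10uM, equal to KM). Enzyme 5nM in 50mM KPO4; compound added, 10 min at 37C, then NADPH regenerating system for 60 min at 37C. Full inhibition defined by 57uM ketoconazole.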

For assay [6], the target named is Dual specificity protein kinase CLK4 (Homo sapiens) (UniProt Q9HAZ1). Put plainly: qHTS Assay for Inhibitors of CDC-like Kinase 4 (ADP-Glo Assay) (AID 1771). Further: potency means the concentration at half of the fitted maximal effect; nearly all actives have a fitted effect of over 70% in size. The method in brief:
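ADP production was read by ADP-Glo luminescence after residual ATP depletion, following 1 h room-temperature reaction of 25 nM Clk4, 1 uM ATP and 100 uM RS peptide with MgCl2, EGTA, DTT and Triton X-100.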

A short description of assay [7]: HepG2 viability counterscreen (readout 1: protease activity) against the NCATS DSHEA and TCM libraries (AID 1794841).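 Further: cells exposed to compounds for about 24 h before the protease read.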 Put shortly:
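HepG2 cells (1,000 cells/well) attached ~4 h, then treated ~24 h at 37C with substances. Protease activity read by GF-AFC (25 uM final, 30 min, Ex/Em 380/510 nm); ATP content then by CellTiter-Glo luminescence.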
In general terms: The purpose of a counterscreen is to sort out artefacts and off-target activity.

Assay [8] in a line: Dual reporter qHTS for agonist of Pregnane X Receptor (hPXR) against the NCATS DSHEA and TCM libraries: Fluorescence readout (AID 1920058). The method in brief: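 Viability readout (CellTiter-Fluor, 405/540 nm, 1 h) from agonist-mode PXR dual reporter in hPXR-Luc HepG2 cells. Substances ~24 h, 37 °C, 5% CO2; rifampicin reference, tetraoctyl ammonium bromide cytotoxic control.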

Assay [9] deals with Estrogen receptor (Homo sapiens) (UniProt P03372). Put plainly: qHTS assay for small molecule antagonists of estrogen receptor alpha signaling (AID 588513; active means well fitted curve in the direction sought with a large enough effect in the signal ratio, with a control signal flat, not every such curve was filed as active; the % refers to the signal ratio). Put shortly: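 ER-alpha-UAS-bla GripTite HEK 293 cells in medium with 2% charcoal/dextran-treated FBS were preincubated 4 h at 37 C, dosed with compound (1:2 titration), stimulated with 0.5nM 17-beta-estradiol for 18 h, then read by CCF4 beta-lactamase fluorescence.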
Sequence of Estrogen receptor (Homo sapiens) (P03372 whole entry, looked up): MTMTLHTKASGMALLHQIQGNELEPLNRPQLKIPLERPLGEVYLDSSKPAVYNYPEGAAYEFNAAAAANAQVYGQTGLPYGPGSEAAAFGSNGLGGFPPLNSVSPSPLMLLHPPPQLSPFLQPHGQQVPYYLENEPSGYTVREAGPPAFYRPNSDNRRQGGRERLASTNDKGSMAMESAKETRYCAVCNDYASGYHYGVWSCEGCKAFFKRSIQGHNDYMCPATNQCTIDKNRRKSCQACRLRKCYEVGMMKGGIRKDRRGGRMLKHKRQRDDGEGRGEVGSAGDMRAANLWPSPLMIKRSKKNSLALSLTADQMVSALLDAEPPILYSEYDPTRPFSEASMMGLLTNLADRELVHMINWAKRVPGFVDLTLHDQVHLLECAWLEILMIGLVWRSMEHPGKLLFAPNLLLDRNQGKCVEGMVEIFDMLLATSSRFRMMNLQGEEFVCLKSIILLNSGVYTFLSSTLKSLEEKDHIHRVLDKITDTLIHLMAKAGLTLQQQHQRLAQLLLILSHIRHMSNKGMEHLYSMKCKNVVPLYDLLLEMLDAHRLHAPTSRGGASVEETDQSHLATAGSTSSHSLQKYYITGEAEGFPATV

The target in assay [10] is Peroxisome proliferator-activated receptor gamma (Homo sapiens) (UniProt P37231). Put plainly: qHTS assay for small molecule agonists of peroxisome proliferator-activated receptor gamma signaling (AID 588536; active means well fitted curve in the direction sought with a large enough effect in the signal ratio, with a control signal flat, not every such curve was filed as active; the % refers to the signal ratio). The method in brief:
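Cells were plated and held 6–6.5 h at 37 C, then compounds were added as a titration series. After a further 16 h, CCF4 dye was loaded for 2 h at room temperature and emission at 460/530 nm recorded.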

Assay [11] can be described thus: qHTS assay for small molecule antagonists of retinoid X receptor alpha signaling (AID 588546; active means well fitted inhibition curve with a large enough effect in the signal ratio, with a control signal flat, not every such curve was filed as active; the % refers to the signal ratio;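 further: cells stimulated with 9-cis-retinoic acid as agonist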). The settings on record: HEK293T RXRa-UAS-bla, beta-lactamase ratio, antagonist mode; measured here: W530 green channel, cytotoxicity proxy. Put shortly:
(§1)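 Beta-lactamase reporter inhibition, read as CCF4 fluorescence ratio (ex 405, em 460/530 nm) after 2 h at RT. HEK293T UAS-bla cells, 2500/well, were stimulated with 9-cis-RA at 500 or 100 nM final alongside test compound for 18 h at 37 C.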

Assay [12] has as its target Retinoic acid receptor RXR-alpha (Homo sapiens) (UniProt P19793). The assay is described as above. The following applies: HEK293T RXRa-UAS-bla, beta-lactamase ratio, antagonist mode. The method in brief: as §1
Assay [13] in a line: qHTS assay for small molecule activators of the p53 signaling pathway (AID 651743; active means well fitted activation curve with a large enough effect in the signal ratio, not every such curve was filed as active; the % refers to the signal ratio; further: series mostly up to about 92 µM). The following applies: HCT-116 p53RE-bla, beta-lactamase FRET ratio, 16 h; activation: stronger effect = higher value. The method in brief:
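Following 16 hours of compound exposure at 37 C, HCT-116 cells bearing the p53RE-bla reporter were loaded with LiveBLAzer B/G FRET substrate for 2 hours at room temperature and fluorescence intensity was recorded.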

In assay [14] the target is Peroxisome proliferator-activated receptor alpha (Homo sapiens) (UniProt Q07869). Kind of assay: qHTS assay for small molecule agonists of the peroxisome proliferator-activated receptor alpha (PPARalpha) signaling pathway (AID 651778). The following applies: PathHunter PPARalpha complementation, chemiluminescence, 6 h; max response: stronger effect = higher value. Put shortly:
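Enzyme-fragment complementation assay in which ligand-bound PPARalpha translocates and forms an active enzyme that generates chemiluminescence. Cells were plated overnight, exposed to compound for 6 hr at 37 C, and then given detection reagent for 60 min at room temperature.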

Assay [15] concerns the target Cytochrome P450 2C9 (Homo sapiens) (UniProt P11712). Put plainly: qHTS Assay for Inhibitors and Substrates of Cytochrome P450 2C9 (AID 883). Further: nearly all actives have a fitted effect of over 60% in size. Put shortly:
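10nM CYP2C9 + 100uM Luciferin-H (=KM), 25mM KPO4; cpd 10 min 37C; NADPH regen, 60 min 37C; stop/detect with P450 Glo-Buffer 20 min; luminescence. Norm. to 57uM sulphaphenazole as full inhibition.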

Assay [16] has as its target Cytochrome P450 2D6 (Homo sapiens) (UniProt P10635). Put plainly: qHTS Assay for Inhibitors and Substrates of Cytochrome P450 2D6 (AID 891).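 Further: luciferin methyl ether substrate demethylated by CYP2D6 with NADPH regeneration; nearly all actives have a fitted effect of over 60% in size.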 The method in brief:
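Luminescent read-out of luciferin formed by 5 nM human CYP2D6 demethylating 30 uM Luciferin-ME EGE (Km level) over 60 min at room temperature after NADPH regeneration addition. Data normalized to full inhibition by 1.43 uM quinidine.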

Sequence of Peroxisome proliferator-activated receptor gamma (Homo sapiens) (P37231 whole entry, looked up): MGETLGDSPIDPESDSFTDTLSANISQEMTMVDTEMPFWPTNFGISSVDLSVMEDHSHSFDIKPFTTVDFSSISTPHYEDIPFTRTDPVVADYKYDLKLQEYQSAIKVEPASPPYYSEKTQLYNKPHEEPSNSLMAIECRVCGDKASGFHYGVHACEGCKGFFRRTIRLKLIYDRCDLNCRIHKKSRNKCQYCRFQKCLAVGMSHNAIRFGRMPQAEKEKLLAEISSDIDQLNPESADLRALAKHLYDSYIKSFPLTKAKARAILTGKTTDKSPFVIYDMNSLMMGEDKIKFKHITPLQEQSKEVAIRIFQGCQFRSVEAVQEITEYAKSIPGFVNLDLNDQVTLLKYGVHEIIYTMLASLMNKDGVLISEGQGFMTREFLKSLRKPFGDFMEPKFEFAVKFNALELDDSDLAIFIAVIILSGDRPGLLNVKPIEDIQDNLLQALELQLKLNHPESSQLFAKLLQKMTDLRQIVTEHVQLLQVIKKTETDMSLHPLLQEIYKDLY
Sequence of Peroxisome proliferator-activated receptor alpha (Homo sapiens) (Q07869 whole entry, looked up, the tested form may be a part): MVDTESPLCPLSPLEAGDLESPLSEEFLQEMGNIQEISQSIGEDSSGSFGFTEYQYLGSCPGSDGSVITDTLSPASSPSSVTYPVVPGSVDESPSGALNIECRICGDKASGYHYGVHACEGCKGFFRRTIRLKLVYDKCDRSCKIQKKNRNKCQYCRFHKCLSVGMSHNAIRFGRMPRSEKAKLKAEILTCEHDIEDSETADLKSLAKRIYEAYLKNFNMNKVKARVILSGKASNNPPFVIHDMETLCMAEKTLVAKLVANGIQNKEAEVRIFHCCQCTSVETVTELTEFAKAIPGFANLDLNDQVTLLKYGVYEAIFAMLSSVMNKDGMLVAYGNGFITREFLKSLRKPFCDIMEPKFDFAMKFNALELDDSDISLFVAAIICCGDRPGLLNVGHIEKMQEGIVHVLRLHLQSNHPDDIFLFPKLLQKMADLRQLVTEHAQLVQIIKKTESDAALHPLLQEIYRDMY
Sequence of Retinoic acid receptor RXR-alpha (Homo sapiens) (P19793 whole entry, looked up): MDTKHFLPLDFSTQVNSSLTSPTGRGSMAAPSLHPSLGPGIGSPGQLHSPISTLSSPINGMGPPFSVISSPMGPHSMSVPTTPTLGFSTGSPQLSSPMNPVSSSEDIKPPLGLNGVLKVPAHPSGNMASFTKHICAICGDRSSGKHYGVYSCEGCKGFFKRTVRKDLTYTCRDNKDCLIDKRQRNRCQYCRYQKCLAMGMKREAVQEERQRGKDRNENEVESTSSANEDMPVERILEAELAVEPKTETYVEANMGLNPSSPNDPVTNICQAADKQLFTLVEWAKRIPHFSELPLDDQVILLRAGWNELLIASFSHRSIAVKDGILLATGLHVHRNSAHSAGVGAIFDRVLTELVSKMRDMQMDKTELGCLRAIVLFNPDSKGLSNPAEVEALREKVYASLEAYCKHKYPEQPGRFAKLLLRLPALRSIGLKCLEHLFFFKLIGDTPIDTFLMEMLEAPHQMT
Sequence of Cytochrome P450 1A2 (Homo sapiens) (P05177 whole entry, looked up): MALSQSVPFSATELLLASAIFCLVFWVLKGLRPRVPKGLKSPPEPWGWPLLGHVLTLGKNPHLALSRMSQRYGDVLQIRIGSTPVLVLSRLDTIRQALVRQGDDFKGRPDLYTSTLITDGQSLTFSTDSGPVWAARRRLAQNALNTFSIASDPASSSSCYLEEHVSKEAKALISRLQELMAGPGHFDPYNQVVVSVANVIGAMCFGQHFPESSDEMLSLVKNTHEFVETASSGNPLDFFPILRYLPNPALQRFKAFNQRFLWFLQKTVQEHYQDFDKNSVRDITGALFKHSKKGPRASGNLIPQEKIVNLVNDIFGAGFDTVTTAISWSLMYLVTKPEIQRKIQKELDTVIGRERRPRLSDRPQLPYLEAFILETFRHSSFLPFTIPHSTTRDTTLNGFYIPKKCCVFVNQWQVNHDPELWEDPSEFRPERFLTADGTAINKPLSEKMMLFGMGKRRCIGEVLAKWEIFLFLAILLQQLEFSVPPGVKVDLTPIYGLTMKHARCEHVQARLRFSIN
Sequence of Cytochrome P450 2C19 (Homo sapiens) (P33261 whole entry, looked up): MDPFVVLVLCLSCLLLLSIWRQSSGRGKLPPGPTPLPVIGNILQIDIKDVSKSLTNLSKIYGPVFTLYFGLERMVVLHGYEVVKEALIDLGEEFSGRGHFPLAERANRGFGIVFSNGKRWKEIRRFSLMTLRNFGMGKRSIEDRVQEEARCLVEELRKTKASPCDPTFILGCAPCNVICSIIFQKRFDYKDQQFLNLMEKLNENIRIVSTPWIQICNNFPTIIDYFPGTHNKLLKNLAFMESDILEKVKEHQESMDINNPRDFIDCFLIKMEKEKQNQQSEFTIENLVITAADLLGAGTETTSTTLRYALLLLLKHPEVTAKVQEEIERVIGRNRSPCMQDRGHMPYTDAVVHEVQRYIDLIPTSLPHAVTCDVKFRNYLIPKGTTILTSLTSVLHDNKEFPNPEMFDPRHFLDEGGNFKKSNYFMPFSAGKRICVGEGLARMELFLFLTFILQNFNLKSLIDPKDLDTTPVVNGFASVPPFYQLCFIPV
Sequence of Cytochrome P450 3A4 (Homo sapiens) (P08684 whole entry, looked up): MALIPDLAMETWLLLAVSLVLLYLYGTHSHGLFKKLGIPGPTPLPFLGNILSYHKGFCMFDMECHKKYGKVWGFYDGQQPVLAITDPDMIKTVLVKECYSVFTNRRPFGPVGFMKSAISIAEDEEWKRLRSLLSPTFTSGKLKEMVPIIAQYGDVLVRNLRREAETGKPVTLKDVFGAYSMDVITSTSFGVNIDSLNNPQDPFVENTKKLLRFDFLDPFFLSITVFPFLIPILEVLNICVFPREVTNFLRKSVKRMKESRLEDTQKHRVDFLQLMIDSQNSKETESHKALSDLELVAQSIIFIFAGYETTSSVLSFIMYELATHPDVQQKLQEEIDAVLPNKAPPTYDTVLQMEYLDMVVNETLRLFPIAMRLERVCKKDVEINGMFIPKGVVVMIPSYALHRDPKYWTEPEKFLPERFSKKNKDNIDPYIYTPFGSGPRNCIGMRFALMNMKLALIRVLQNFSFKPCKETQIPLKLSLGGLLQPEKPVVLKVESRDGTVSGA
Sequence of 3',5'-cyclic-AMP phosphodiesterase 4B (Homo sapiens) (Q07343 whole entry, looked up): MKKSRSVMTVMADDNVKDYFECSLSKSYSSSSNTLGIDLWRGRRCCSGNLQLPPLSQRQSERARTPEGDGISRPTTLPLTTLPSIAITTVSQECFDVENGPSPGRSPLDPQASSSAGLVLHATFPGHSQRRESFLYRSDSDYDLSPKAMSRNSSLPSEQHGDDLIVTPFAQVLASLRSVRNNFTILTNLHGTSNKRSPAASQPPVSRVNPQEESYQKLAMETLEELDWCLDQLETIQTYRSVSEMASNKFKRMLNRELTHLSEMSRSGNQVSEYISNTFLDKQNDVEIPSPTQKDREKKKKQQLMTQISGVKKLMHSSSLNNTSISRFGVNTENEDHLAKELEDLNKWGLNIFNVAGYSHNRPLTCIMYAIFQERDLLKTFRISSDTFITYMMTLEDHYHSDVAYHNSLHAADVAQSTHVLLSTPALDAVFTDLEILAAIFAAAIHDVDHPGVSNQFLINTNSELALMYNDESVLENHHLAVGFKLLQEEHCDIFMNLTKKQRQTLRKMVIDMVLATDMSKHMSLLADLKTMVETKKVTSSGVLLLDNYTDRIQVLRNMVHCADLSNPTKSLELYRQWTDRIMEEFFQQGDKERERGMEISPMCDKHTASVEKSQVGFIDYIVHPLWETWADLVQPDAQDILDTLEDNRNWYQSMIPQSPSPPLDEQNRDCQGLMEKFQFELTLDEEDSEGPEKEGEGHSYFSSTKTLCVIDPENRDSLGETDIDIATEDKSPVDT
Sequence of Cytochrome P450 2D6 (Homo sapiens) (P10635 whole entry, looked up): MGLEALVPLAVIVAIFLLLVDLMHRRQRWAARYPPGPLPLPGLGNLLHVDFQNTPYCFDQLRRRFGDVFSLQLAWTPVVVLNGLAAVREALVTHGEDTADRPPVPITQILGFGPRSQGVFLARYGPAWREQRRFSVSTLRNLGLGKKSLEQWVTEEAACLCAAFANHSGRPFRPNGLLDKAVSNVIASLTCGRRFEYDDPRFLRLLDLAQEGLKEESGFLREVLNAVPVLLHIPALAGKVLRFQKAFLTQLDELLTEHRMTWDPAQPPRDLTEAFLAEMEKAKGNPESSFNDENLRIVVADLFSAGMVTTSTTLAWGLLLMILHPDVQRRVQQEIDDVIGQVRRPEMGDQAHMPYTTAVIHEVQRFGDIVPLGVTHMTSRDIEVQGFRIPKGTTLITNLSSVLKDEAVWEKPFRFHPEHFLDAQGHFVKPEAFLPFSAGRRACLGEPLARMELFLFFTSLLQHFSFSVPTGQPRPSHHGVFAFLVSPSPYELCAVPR

Regarding `COc1ccc2[nH]cc(CCNc3cc(-c4cccc(C#N)c4)ncn3)c2c1`, the Potency is 0.794 µM (active) in assay [1], 3.98 µM (active) in assay [4], 7.94 µM (active) in [5] and 31.6 µM (active) in [6]. Further, in [2], the result was inactive. Also, in assay [3], the Potency entry is “inactive”.

With `C=C1CC/C=C(/C)CC[C@@H]2[C@@H]1CC2(C)C`, the compound was classed as inactive in assay [7] and in assay [8].

On to `CCCCCCCCCC=O`, for which the result in assay [7] and in assay [8] was inactive.

In the case of `O=c1cc(-c2ccc(O)cc2)oc2cc(O[C@@H]3O[C@H](CO)[C@@H](O)[C@H](O)[C@H]3O[C@@H]3OC[C@](O)(CO)[C@H]3O)cc(O)c12`, in [7], the call was inactive.

Consider `C=C(C)C1CC=C(C)C(O)C1` (stereo not drawn), for which the Potency entry in assay [4] and in assay [9] was “inactive” throughout. The call in assay [10] and in assay [8] was inactive. The max response in assay [11] was -6.28%; in assay [12] it was 5.08% (inactive); in assay [14], -4.25% (inactive). Also, the activation in [13] is -1.04% (inactive).

As for `C[C@@H]1CC[C@]2(C)CC[C@]3(C)C(=CC(=O)C4[C@@]5(C)CC[C@@H](O)[C@](C)(C(=O)O)C5CC[C@]43C)C2[C@H]1C` (stereo partly drawn), the compound was classed as inactive in assay [8].

As for `Oc1cc(O)c2c(c1)O[C@@H](c1cc(O)c(O)c(O)c1)[C@H](O)C2`, the call in [7] was inactive.

In the case of `CCCCC/C=C/C(=O)CCc1ccc(O)c(OC)c1`, the outcome in assay [8] was inactive.

In the case of `C=C1C[C@@]23CC[C@H]4[C@](C)(CCC[C@]4(C)C(=O)O[C@@H]4O[C@H](CO)[C@@H](O)[C@H](O)[C@H]4O)[C@@H]2CC[C@]1(O[C@H]1O[C@@H](CO)[C@H](O)[C@@H](O)[C@@H]1O)C3`, the compound was classed as inactive in assay [8].

`C=C(C)[C@H]1CC=C(CO)CC1`: in assay [8], the outcome was inactive.

`CC(=O)O[C@@H]1CC[C@@]2(C)[C@@H](CC[C@]3(C)[C@@H]2C(=O)C=C2[C@@H]4[C@@H](C)[C@H](C)CC[C@]4(C)CC[C@]23C)[C@@]1(C)C(=O)O`: the result in assay [7] was inactive.

Turning to `CCCCCCCCC/C=C/C(=O)CCc1ccc(O)c(OC)c1`, the compound was classed as inactive in assay [7] and in [8].

`CCCCCCCC/C=C\CCCCCCCCCCCCCC(=O)O`: the compound was called inactive in [8].

As to `CC1=CC[C@H](C(C)C)C=C1`, the compound was called inactive in assay [8].

As for `Cc1ccc(O)c(O)c1`, in [8], the compound was called inactive.

Take `CCCCC/C=C/C/C=C/CCCCCCCC(=O)O`: in assay [7], the call was inactive.

As to `O=c1cc(-c2ccc(O)c(O)c2)oc2cc(O[C@@H]3O[C@@H](CO)[C@@H](O)[C@@H](O)[C@H]3O)cc(O)c12`, the Potency in assay [1] is 39.8 µM (active). For the same compound, the Potency result in [15], in [16] and in assay [5] was “inactive” each time. For the same compound, the compound was classed as inactive in assay [8].

Take `C=CC(C)(CCC=C(C)C)OC(C)=O` (stereo not drawn): the Potency entry in assay [9] was “inactive”. Also, the compound was classed as inactive in assay [10]. Further, the max response was -5.27% in [11], -7.97% (inactive) in [12] and -0.802% (inactive) in assay [14]. In assay [13], the activation is -1.51% (inactive).

Turning to `Cc1ccc(C(C)C)cc1`, in [8], the result was inactive.

With `CC12CC3(O)OC(O1)C1(COC(=O)c4ccc(O)cc4)C3CC21OC1OC(CO)C(O)C(O)C1O` (stereo not drawn), in assay [8], the result was inactive.

Consider `C=CC(=C)CCC=C(C)C`, for which the Potency entry in assay [9] is “inactive”. Further, the call in assay [10] and in assay [8] was inactive. Besides, the max response was 4.75% in assay [11], 7.13% (inactive) in [12] and -1.83% (inactive) in assay [14]. Moreover, the activation in assay [13] was 0.0217% (inactive).

Take `C=C/C(C)=C/C/C=C(\C)CCC=C(C)C`: in assay [8], the compound was called inactive.

As to `O=C(O)[C@H]1O[C@@H](Oc2c(-c3ccc(O)c(O)c3)oc3cc(O)cc(O)c3c2=O)[C@H](O)[C@@H](O)[C@@H]1O`, the compound was classed as inactive in assay [8].
